# MARV entry inh – Marburg virus entry inhibition; Marburg virus pseudotyped entry inhibition, cell reporter; Potency, µM (highest dose often 37.8 µM), for the others: top-dose activity change, negative = inhibition, actives largely listed as inhibitors; actives 1.8% (n = 300,000); calls by dose curve; tested in HEK293 cells
# FMDV inh – blocks foot and mouth disease virus | FMDV antiviral cell-based qHTS | Potency, µM (titrated, usually from 57.9 µM), without a hit: at the highest dose activity change, negative = inhibition, most hits filed as inhibitors | actives 1.2% (n = 410,000) | AID 1159524; calls by dose curve; tested in HEK293T cells; also: read-out not given here; nearly all actives have a fitted effect of over 45% in size
# Sm TGR inh – blocks Schistosoma mansoni thioredoxin glutathione reductase; Potency, µM (series often up to 114 µM), inactives show at the top dose activity change, negative = inhibition, most hits filed as inhibitors; Q962Y6; purified TGR, DTNB reduction, TNB absorbance 405 nm; actives 3% (n = 360,000); also: nearly all actives have a fitted effect of over 60% in size
#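 First, TGR (20 nM dispensed) and NADPH were mixed with compound. Second, a 15 min room-temperature incubation followed. Third, further NADPH and then DTNB were added to start the reaction. Finally, TNB absorbance was monitored kinetically.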
# LASV entry inh – blocks Lassa virus binding to or entry into cells; Lassa virus pseudotype entry inhibition, cell reporter; Potency, µM (titrated, usually from 37.9 µM), for inactives: top-dose activity change, negative = inhibition, usual class: inhibitors; actives 1.2% (n = 300,000); AID 540256; calls by dose curve; tested in HEK293 cells; also: nearly all actives have a fitted effect of over 50% in size
# RE007 growth inh – less growth of the S. pombe RE007 Vpr strain; S. pombe RE007 Vpr strain, BacTiter-Glo ATP luminescence, 24 h; Potency, µM (doses to about 92.2 µM), without a hit: at the highest dose activity change, negative = less growth, usual class: inhibitors; actives 0.21% (n = 360,000); AID 651644; active = well fitted falling curve with a large enough effect; inconclusive = small, poorly fitted or top-dose-only effect; inactive = no such curve, though single readings can be large or run the other way; also: nearly all actives have a fitted effect of over 50% in size
#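 Fission yeast RE007 carrying one integrated HIV-1 vpr copy, seeded at OD 0.01 in PMG+AL medium with 23 nL pinned compound. Grown 24 h at 30 degrees; viability read by BacTiter-Glo luminescence after 5 min.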
# HCV inh – blocks hepatitis C virus. Huh7.5.1 HCVcc-Cre infection, luciferase reporter, 44 h. Potency, µM (doses to about 41.8 µM), inactives show at the highest dose activity change, negative = inhibition, actives largely listed as inhibitors. actives 3.4% (n = 340,000)
#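 A cell-based infection assay in which seeded cells (1,000 per well) receive test compound after 4 h, are inoculated with HCVcc-Cre at approximately 0.5 moi, and are incubated 44 h before luminescence detection.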
# Numbers without * were called inactive; ? = inconclusive; / = not tested or not shown; [ ] = remark or other dose. Shown are actives, neighbours in structure and some others; about 7.2% of the full set was active somewhere. Unless noted, calls follow the shape of the dose curve; as a rule, active = well fitted curve in the direction sought with a large enough effect; inconclusive = small, poorly fitted or top-dose-only effect, or another doubt; inactive = no such curve, though single readings can be large; an effect the other way counts as inactive or inconclusive. % is scaled to controls: 0 for no effect and ±100 for the full control effect; potency is read from the fitted curve at half-maximal effect.
SMILES,MARV entry inh,FMDV inh,Sm TGR inh,LASV entry inh,RE007 growth inh,HCV inh
CCN1C(=O)/C(=C\c2ccco2)C(C(=O)OC)=C1C,-22.1%,-10.9%,-2.9%,-1.9%,-19.7%,12.6µM*
CCOC(=O)c1cccc(NS(=O)(=O)c2cc(Br)cc3c2N(C(=O)C2CC2)CC3)c1,?,?,-0.8%,-23.3%[46.1 µM],/,/
O=C(Nc1nc(-c2ccc(Cl)cc2)cs1)C1=COCCO1,20.7%,14.9%,-12.2%,-25.6%,?,?
CC(=O)N1CCc2c(sc(NC(=O)C3CC3)c2-c2nc3ccccc3s2)C1,-0.4%,25.1µM*,-18.7%,/,-13.9%,12.6µM*
Cc1ccc(S(=O)(=O)Nc2c(C)nn(C)c2C)cc1C,-24.2%,?,1.5%,-2.4%[46.1 µM],4.4%,0.562µM*
O=C1c2cccc3c(N4CCCCC4)ccc(c23)C(=O)N1c1ccccn1,5.2%,-16.0%,3.5%,1.6%,-16.6%,8.3%
C=CCc1cccc2cc(-c3nc4ccc(C)cc4[nH]3)c(=O)oc12,/,11.2%,2.4%,0.2%[46.1 µM],/,/
CCN(CCNC(=O)C1CCN(Cc2nc(-c3ccc(Cl)cc3)oc2C)CC1)c1ccccc1,?,?,-0.3%,?,19.1%,-42.9%
CC(=O)Nc1ccc(Nc2nc(C)nc3c2oc2ccccc23)cc1,?,?,18.1%,?,2.4%,?
CN(c1ccc(C(=O)N/N=C/c2cccc([N+](=O)[O-])c2)cc1)S(=O)(=O)c1ccccc1,?,-14.6%,0.8%,?,-13.8%,12.6µM*
CN(CC(=O)Nc1c(Cl)cccc1Cl)C(=O)c1cc(-c2cccs2)nn1-c1ccccc1,-3.1%,0.0%,-8.6%,?,11.7%,?
Cc1cc(Cl)c(S(=O)(=O)N2CCN(c3ccccn3)CC2)cc1OCC(=O)NC1CCCCC1,/,22.4µM*,7.7%,/,-16.2%,10µM*
COC(=O)C1C(=O)C2=C(CC1C)NC(C)=C(C(=O)OCc1ccc(OC)cc1)C2c1ccc(C)o1 (configuration not stated),-27.3%,-0.4%,?,?,10.8%,?
CC=COC(=O)N[C@@H](c1cccc(C)c1)[C@]1(C(=O)OCC)CCCC1=O,13.1%[14.2 µM],/,/,/,/,/
Cc1ccc(CNC(=O)Cn2c(=O)oc3ccccc32)o1,-0.4%,22.6%,28.2µM*,0.0%,3.1%,-9.6%
Cc1cc2nc3s/c(=C/c4ccc(-c5ccccc5C(=O)O)o4)c(=O)n3c2cc1C,/,0.0%,3.55µM*,/,/,-0.6%
CCCCCCCCCC[n+]1cccc2c3ccccc3ccc21,/,?,-8.6%,/,-17.7%,3.98µM*
COC(=O)CSc1nnc2n(-c3ccccc3)c(=O)c3c4c(sc3n12)COC(C(C)C)C4 (configuration not stated),2.6%[46.1 µM],-2.0%,0.6%,-0.5%[46.1 µM],/,/
O=[N+]([O-])c1ccc(C(c2sc3nc(-c4ccco4)nn3c2O)N2CCN(c3cccc(Cl)c3)CC2)cc1 (configuration not stated),/,14.3%,-1.4%,17.7%[46.1 µM],/,/
CC(=O)n1cc(-c2ccncc2)c2ccccc21,/,-20.9%,2.7%,/,10.3%,10µM*
CCCCOC(=O)c1ccc(NC2=NS(=O)(=O)c3ccccc32)cc1,6.7%[46.1 µM],25.2%,-8.6%,-4.9%[46.1 µM],/,/
C(C#CCCCCCCCCC[n+]1ccccc1)#CCCCCCCCCC[n+]1ccccc1,2.51µM*,17.8µM*,39.8µM*,?,7.94µM*,?
O=C(O)CCCCCNS(=O)(=O)c1cccc2c1C(=O)c1ccccc1C2=O,?,-7.4%,50.1µM*,0.6%,?,-15.9%
CN1CCC(NCCC(c2ccc(F)cc2)c2ccc(Cl)cc2)CC1 (configuration not stated),?,-7.3%,-21.2%,?,22.4%,2µM*
O=C(CCN1C(=O)C2CCCCC2C1=O)Nc1nc2c(F)cc(F)cc2s1 (configuration not stated),/,72.8%,-10.1%,/,-3.7%,15.2%
SMILES,MARV entry inh,FMDV inh,Sm TGR inh,LASV entry inh,RE007 growth inh,HCV inh
Cc1ccc(C(=O)COC(=O)C(Cc2c[nH]c3ccccc23)NC(=O)c2ccc(C(C)(C)C)cc2)cc1 (configuration not stated),/,20.5%,11.2µM*,?,/,/
CCOc1ccc2oc(C(=O)OCC(=O)N3C(C)CCCC3C)c(C)c2c1 (configuration not stated),/,?,-0.4%,/,-10.8%,12.6µM*
CSCCC(NC(=O)c1ccccc1)C(=O)O (configuration not stated),-12.4%[46.1 µM],-5.0%,1.0%,3.4%[46.1 µM],11.8%,13.4%
COC(=O)[C@@H]1[C@@H](C)N(CCc2cc(OC)c(OC)c(OC)c2)C(=O)N[C@H]1c1ccccc1,-31.0%[14.2 µM],/,/,/,/,/
O=C1C(Cl)=C(NC(=O)c2ccccc2)C(=O)C(Cl)=C1NC(=O)c1ccccc1,?,28.2µM*,?,?,2.5%,?
COc1ccc(C(=O)N2CCC3(CC2)CN(c2ccccc2)C3)cc1,/,-25.7%,/,/,/,/
COc1ccc(C(=O)/C=C2/C(=O)Nc3ccccc32)cc1,/,3.16µM*,8.7%,/,-10.2%,-1.0%
Cc1ccc(C)c(N2CCN(CCCNC(=O)Cn3cccc3C(=O)c3ccccc3C)CC2)c1,?,?,-9.7%,?,6.3%,11.2µM*
CCOc1ccccc1-c1nc(-c2cc3ccccc3nc2OC)no1,?,-15.1%,4.2%,-19.9%,-4.0%,11.2µM*
CCOc1ccc(S(=O)(=O)N2CCC(C(=O)N3CCN(c4ccccc4F)CC3)CC2)cc1C,?,-0.6%,-20.4%,7.08µM*,1.2%,?
CCNC(=O)CN1c2cccc3cccc(c23)S1(=O)=O,-2.0%,-4.1%,3.9%,?,0.4%,10.5%
O=C(Nc1ccc(Oc2ccccc2)cc1)c1ccc(F)c(S(=O)(=O)N2CCN(c3ccccc3F)CC2)c1,/,?,-0.2%,?,/,/
CCOC(=O)[C@H]1[C@H]2COc3ccc(OC)cc3[C@@H]2N2C(=O)CN(Cc3ccc(OC)cc3)C(=O)[C@@]12C,/,-12.9%,50.1µM*,/,0.0%,-9.4%
CCOC(=O)C1=C(c2ccccc2)N=c2sc(=Cc3cc(OC)c(OC)c(OC)c3)c(=O)n2C1c1cccs1 (configuration not stated),/,-24.0%,/,/,8.6%,/
CC1CCc2c(sc(NC(=O)c3cc(-c4ccc(Br)cc4)on3)c2C(N)=O)C1 (configuration not stated),?,0.9%,-11.4%,12.6%[46.1 µM],/,/
COC(=O)c1ccc(C(=O)OC)c(NC(=O)CN2CCN(c3ccc(OC)cc3)CC2)c1,-1.4%[46.1 µM],-17.6%,-8.5%,-22.6%,-1.7%,6.3%
CCN1C(=NCCCCO)NC(c2cccc(C(F)(F)F)c2)C(C(=O)OC)=C1C (configuration not stated),-18.6%[14.2 µM],/,/,/,/,/

# Source: PubChem
